HSP90 refold inh = HSP90 refolding inhibition in rabbit reticulocyte lysate. actives 0.91% (n = 290,000). inhibition, % at 5.6 µM. luciferase refolding luminescence, 3 h. AID 1789;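 active = inhibition above the screen-wide mean plus 3 SD, computed separately per campaign, cut at about 16% in these data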;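 also: 0% = DMSO wells and 100% = 60 µM geldanamycin wells; inhibitors lower the luminescence because luciferase stays unfolded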
HSF1 inh = HSF1 inhibition; actives 0.77% (n = 300,000); NIH3T3-HGL HSE-luciferase, MG132-induced, luminescence 8 h; stronger effect = lower value; AID 2098; activity change, negative = inhibition, % at 7.5 µM (by protocol);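 active = more than half of replicate wells show activity change below -50%, luminescence cut by over half; inconclusive = some wells, but at most half, below -50%; inactive = no replicate well below -50%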;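 also: luciferase reports HSF-1 transcriptional activity via heat shock element; 0% = median of DMSO wells and -100% = zero luminescence signal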
TWEAK Fn14 block = TWEAK-Fn14 signaling inhibition. TWEAK-stimulated Fn14 reporter cells, luciferase luminescence, 8 h. inhibition, % at 10 µM. actives 2% (n = 360,000). AID 1159606; in the data active = inhibition above about 50%
EBV LMP1 NFkB = Epstein-Barr LMP1 NF-kappaB reporter inhibition; AID 504558; inhibition, % at 12.5 µM; LMP1-induced NF-kappaB luciferase reporter cells, luminescence; actives 0.69% (n = 350,000); in the data active = inhibition above about 41%; inconclusive = no clear call, values can overlap the other calls;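 also: 0% = neutral control wells and 100% = reference inhibitor control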
TROY NFkB inh = TROY signaling inhibition | Q293 LMP1-TROYcd NF-kB luciferase reporter, 4 h | inhibition, % at 10 µM | actives 0.98% (n = 360,000) | AID 1347056;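 active = compounds whose plate-normalised and pattern-corrected inhibition of the luciferase reporter signal at the single screening dose is 50% or more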
HSF1 activator = increases HSF-1 driven luciferase reporter signal. activation, % at 9 µM. actives 1.7% (n = 300,000). NIH3T3-HGL HSF-1 luciferase reporter, MG132, 8 h; 100% = twice DMSO control signal;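 active = mean replicate activation of at least 50% with a set share of replicates each reaching 50%; inconclusive = only one of those two conditions met; inactive = mean below 50% and too few replicates reaching it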;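 also: 0% = median of the neutral control wells and 100% = twice that signal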
An asterisk follows results filed as active; ? = inconclusive; . = no result shown; ! = not active in a repeat. Hits are enriched below; roughly 4.7% of the tested compounds scored in any of these assays.

SMILES	HSP90 refold inh	HSF1 inh	TWEAK Fn14 block	EBV LMP1 NFkB	TROY NFkB inh	HSF1 activator
CC1(C)CC(=O)C2=C(C1)NC1=C(C(=O)c3ccccc31)C2c1ccccc1 (stereo not given)	-5	7	64*	6	2	8
COc1ccc(-c2csc(N3C(=O)CNC3=S)n2)cc1	0	8	61*	-4	21	29
COc1cc(CCCN2C(=S)NC[C@H]2Cc2ccc(O)cc2)cc(OC)c1OC	0	-2	-6	-2	1	-7
N#CC12COC3(CCCCC3C1(C#N)C#N)OC2=N (stereo not given)	1	-4	12	-6	10	2
COC(=O)CCCn1cc(CN2CC(N3CCN(C)CC3)CS2(=O)=O)nn1 (stereo not given)	.	.	18	.	3	.
COc1ccc(NC(=S)NC(NC(=O)c2cccc(Cl)c2)C(Cl)(Cl)Cl)c([N+](=O)[O-])c1 (stereo not given)	-1	.	40	7	7	.
Cc1ccc(F)cc1C(=O)N1CCCCC1c1cc(C(=O)Nc2ccc(F)c(Cl)c2)no1 (stereo not given)	.	.	6	.	25	.
CCCCn1c(N)c(N(CCOC)C(=O)CN(C)CC(=O)Nc2ccc(Cl)c(Cl)c2)c(=O)[nH]c1=O	.	.	5	9	0	.
S=C(SSC(=S)N1CCOCC1)N1CCOCC1	.	.	17	.	3	.
Cc1ccc2nc(-c3ccc(NC(=O)CSc4nccc(=O)[nH]4)cc3)sc2c1	8	-7	24	-21	51*	2
O=C(/C=C/c1cccnc1)c1ccc(F)c(F)c1	-2	-5	-1	16	-2	2
CC(C)(C)OC(=O)N/N=C\c1ccc([N+](=O)[O-])s1	1	16	91*	-7	66*	12
COc1ccc(C(=O)N2CCC2(C)C(=O)O)cc1C(F)(F)F (stereo not given)	.	.	-18	.	-1	.
COC(=O)[C@@H](Cc1ccccc1)NC(=O)/C=C/[C@H]1O[C@@H](n2cnc3c(NC(=O)c4ccccc4)ncnc32)[C@H](O)[C@@H]1O	.	.	-17	.	0	.
Cc1nc(C(C)NC(=O)CCc2nnc(CCCc3ccccc3)o2)c(C)s1 (stereo not given)	-3	19	-31	-11	-40	39
c1ccc(-c2nc(NCc3ccco3)c3ccccc3n2)nc1	2	-4	5	63*	-32	20
C#CCOCCOCCOCCNc1nc(N2CCN(C(=O)CCCCCCCCCCNC(=O)[C@H](CCCCN)n3cc(C[C@@H](C)CC)nn3)CC2)nc(N2CCN(C(=O)CCCCCCCCCCNC(=O)[C@@H]([C@H](C)O)n3cc(C)nn3)CC2)n1	.	.	106*	-35	90*	.
CC(C)NC(=O)Nc1ccc2c(c1)C(=O)N([C@@H](C)CO)C[C@@H](C)[C@H](CN(C)Cc1ccccc1)OCCCC[C@H](C)O2	.	.	3	2	-12	.
Cc1ccccc1CS(=O)(=O)c1nnc([C@H](CC(C)C)NC(=O)OC(C)(C)C)o1	3	74	22	4	32	107*
COc1ccc(Br)cc1CN(C)C(=O)CNC(=O)c1ccc2ccccc2c1	1	5	46	7	12	9
O=P(Cc1cccc2ccccc12)(c1ccccc1)c1ccccc1	.	.	-3	4	-5	.
CCCCCCN1C[C@@H](O)[C@H](n2cc(-c3ccc(F)cc3)nn2)C[C@@H]1c1ccccc1	.	.	12	5	-2	.
O=C(CCS(=O)(=O)c1ccccc1)N(CCCN1CCOCC1)c1nc2ccc(F)cc2s1	.	138	16	-5	13	147*
O=[N+]([O-])c1cccnc1NCCNc1ncc(C(F)(F)F)cc1Cl	-5	62	-59	-56	-13	85*
Cc1noc(-c2ccccc2)c1NC(=O)Nc1ccc2nc([C@H]3C[C@H](O)[C@@H](CO)O3)[nH]c2c1	.	.	-4	.	7	.
SMILES	HSP90 refold inh	HSF1 inh	TWEAK Fn14 block	EBV LMP1 NFkB	TROY NFkB inh	HSF1 activator
OCCN(Cc1cccnc1)Cc1ccccn1	.	.	15	-2	-4	.
Cc1ccc2occ(/C=N/NC(=O)c3ccccc3Br)c(=O)c2c1	2	5	71*	0	40	5
Cc1cccn2c(=O)c3cc(C(=O)NCCc4ccccc4)c(=N)n(Cc4ccco4)c3nc12	-2	23	101*	-6	33	27
COc1ccc(-c2cc(-c3ccc(Cl)cc3)n[nH]2)c(O)c1	-6	62	11	-39	29	94*
C=CCOc1ccc(C(c2c(C)n(C)n(-c3ccccc3)c2=O)c2c(C)n(C)n(-c3ccccc3)c2=O)cc1	4	-85*	1	-9	-25	-87
Oc1[nH]c(N=C2N=c3ccccc3=N2)c2ccccc12	7	196	-10	-3	-27	288*
O=C(CN1C(=O)C2C3C=CC(C3)C2C1=O)Nc1ccc(F)cc1 (stereo not given)	3	-8	-4	-6	1	12
N#CC1=C(N)Oc2n[nH]c(-c3cccs3)c2C1c1ccccc1C(=O)O (stereo not given)	7	-7	-25	-17	8	4
CN(N=Nc1ccc([N+](=O)[O-])cc1)c1ccccc1	-4	44	-18	-7	-65	74*
COCCCC/C(=N\OCCN)c1ccc(C(F)(F)F)cc1	2	-81*!	-7	68*!	-9	-8
O=C(NCCS(=O)(=O)NCc1ccccc1)c1ccc2c(c1)OCO2	.	5	-2	0	-4	7
O=C(c1cc(Cl)ccc1Cl)N1CCOCC1	5	-72*	-3	2	19	-78
CC1N(C)c2cc(NC(=O)c3ccco3)ccc2C1(C)C (stereo not given)	10	9	49	-8	53*	7
Cc1cc(OCC(=O)Nc2cnn(CCCC(=O)O)c2)ccc1[N+](=O)[O-]	4	5	16	-1	14	-3
CCOc1ccc2nc(N3C(=O)CNC3=S)sc2c1	-1	27	-11	17	45	62*
O=C1CN(C(=O)c2ccc(Br)o2)C(c2ccc(F)cc2)c2cc(Cl)ccc2N1 (stereo not given)	2	29	25	-5	19	55*
Cc1cccc(-c2nc(=S)c3c(n2Cc2ccco2)CCCC3)c1	1	-2	50*	-2	11	11
CCCC[C@@H]1C[C@H]1[C@@H](NC(=O)c1cccs1)c1ccc(Cl)cc1	-2	7	.	.	.	-5
CCn1c(SC)nnc1C1CCCN(CC(=O)Nc2ccccc2N2CCOCC2)C1 (stereo not given)	-3	15	-15	-4	-16	67*
Cc1ccc(C)c(Sc2ccc(NC(=O)CCl)cc2)c1	4	32	.	.	.	75*
COc1cccc(C(=O)Nc2cccc(SC)c2)c1	-3	37	-20	-27	-35	62*
COc1cccc2c1C(=O)c1c(O)c3c(c(O)c1C2=O)C[C@](O)(C(C)=O)C[C@H]3O[C@@H]1C[C@@H](N)[C@@H](O)[C@@H](C)O1	.	-67*	97*	91*	77*	-63
O=C(/C=C\c1ccco1)Nc1nc(-c2ccc3ccccc3c2)cs1	-1	-5	83*	10	48	-31
CC(C)c1ccc(CC(=O)N2CCC2(C)C(=O)NS(=O)(=O)c2cccc(OC(F)F)c2)cc1 (stereo not given)	.	.	10	.	-13	.
CC(C)CC(NC(=O)CCC(=O)OCC(=O)[C@@]1(O)CCC2[C@@H]3CCC4=CC(=O)C=C[C@]4(C)C3[C@@H](O)C[C@@]21C)C(=O)O (stereo not given in full)	-3	-53*	-17	13	33	-56

High-throughput results from PubChem BioAssay.
